From PMC5540273 (PLoS ONE, 2017)

Assays:
Settings in all cases: concentration: 1 μM,replicates: in singlicate; n = 1
[1] = tested on: CAMK1
[2] = tested on: CAMK2A
[3] = tested on: CAMK2B
[4] = tested on: CAMK2D
[5] = tested on: CAMK2G
[6] = tested on: CAMK4
[7] = tested on: CAMKK1
[8] = tested on: CAMKK2
[9] = tested on: CASK
[10] = tested on: T1, CDC2L1
T1 construct: gene CDK11B
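Also: KINOMEscan kinase panel screen.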

| Structure (SMILES) | %Inh [1] [%] | %Inh [2] [%] | %Inh [3] [%] | %Inh [4] [%] | %Inh [5] [%] | %Inh [6] [%] | %Inh [7] [%] | %Inh [8] [%] | %Inh [9] [%] | %Inh [10] [%] |
| --- | --- | --- | --- | --- | --- | --- | --- | --- | --- | --- |
| NC(=O)c1ccc(-c2cc3ncnc(SCC(=O)O)c3s2)cc1 | 0 | 0 | 0 | 0 | 0 | 0 | 75 | 81 | 0 | 0 |
| Cl.Cl.NC[C@H](CC1CCCCC1)NC(=O)c1ccc(-c2ccnc3[nH]ccc23)s1 [GSK1581428] | 37 | 0 | 0 | 7 | 5 | 0 | 40 | 27 | 4 | 0 |
| CCN1CCN(CCCC(=O)Nc2n[nH]c3nc(-c4ccc(O)cc4)c(Br)cc23)CC1 [SB-731579] | 0 | 0 | 0 | 0 | 0 | 10 | 0 | 0 | 0 | 0 |
| CCOC(=O)N1CCC(n2cnc(-c3ccc(F)cc3)c2-c2ccnc(N)n2)CC1 [SB-219952] | 0 | 0 | 0 | 0 | 8 | 12 | 0 | 0 | 0 | 11 |
| CSc1nccc(-c2c(-c3ccc(F)cc3)ncn2CCCN2CCOCC2)n1.Cl [SB-217146] | 6 | 0 | 0 | 0 | 0 | 0 | 0 | 0 | 0 | 0 |
| CC(C(=O)NC1CCN(c2ccnc(Nc3ccc(F)cc3)n2)C1)c1ccc(Cl)cc1 (stereo not drawn) [GSK1379713] | 8 | 0 | 0 | 2 | 26 | 0 | 0 | 5 | 0 | 0 |
| C[C@@H](Oc1cc(-n2cnc3cc(-c4ccncc4)ccc32)sc1C(N)=O)c1ccccc1Cl [GSK479719] | 4 | 0 | 0 | 0 | 0 | 0 | 18 | 54 | 29 | 0 |
| CN(c1ccc2c(c1)nc(NCc1ccc(F)cc1)n2C)c1ccnc(Nc2ccc(CS(C)(=O)=O)cc2)n1.Cl [GW813244] | 0 | 0 | 0 | 0 | 1 | 0 | 0 | 6 | 15 | 94.5 |
| Cl.Nc1n[nH]c2cc(-c3ccccn3)ccc12 [GSK2189892] | 23 | 0 | 0 | 2 | 24 | 0 | 0 | 9 | 0 | 1 |
| O=c1[nH]cc(-c2ccc(O)cc2)c2sc(-c3ccncc3)cc12 [GSK1033723] | 6 | 0 | 0 | 4 | 29 | 0 | 15 | 15 | 15 | 0 |
| C[C@@H](Oc1cc(-n2cnc3cc(-c4cnn(C)c4)ccc32)sc1C(N)=O)c1ccccc1Cl [GSK580432] | 39 | 0 | 9 | 23 | 25 | 0 | 59 | 90.3 | 23 | 0 |
| CN1CCN(CCNc2nc3cc(Oc4ccc(NC(=O)Nc5cc(C(F)(F)F)ccc5F)cc4)ccc3[nH]2)CC1.Cl.Cl [GW768504] | 15 | 0 | 0 | 0 | 0 | 20 | 0 | 0 | 16 | 0 |
| Cc1cccc(-c2nc(Nc3ccncc3)c3sccc3n2)n1 [GW869641] | 24 | 3 | 9 | 14 | 18 | 0 | 11 | 23 | 21 | 6 |
| Cn1ccc2ncnc(Oc3ccc(NC(=O)Nc4cccc(C(F)(F)F)c4)c(F)c3)c21 | 0 | 6 | 8 | 6 | 10 | 15 | 18 | 19 | 0 | 19 |
| Cc1cccc2c(-c3ccncc3)c(-c3ccc(F)cc3)nn12.Cl [GW461487] | 0 | 0 | 0 | 29 | 32 | 0 | 0 | 11 | 3 | 0 |
| O=C(Nc1ccccc1)c1cccc(Oc2ccc3nccn3n2)c1 | 0 | 0 | 12 | 14 | 0 | 0 | 6 | 0 | 8 | 96 |
| COC(=O)Nc1nc2cc(Oc3ccc(NC(=O)Nc4cc(C(F)(F)F)ccc4Cl)cc3)ccc2[nH]1.Cl [GW697465] | 5 | 0 | 0 | 0 | 7 | 0 | 2 | 0 | 0 | 0 |

| Structure (SMILES) | %Inh [1] [%] | %Inh [2] [%] | %Inh [3] [%] | %Inh [4] [%] | %Inh [5] [%] | %Inh [6] [%] | %Inh [7] [%] | %Inh [8] [%] | %Inh [9] [%] | %Inh [10] [%] |
| --- | --- | --- | --- | --- | --- | --- | --- | --- | --- | --- |
| CC(C)c1nc(-c2cccc(NS(=O)(=O)c3ccccc3)c2)c(-c2ccnc(Nc3ccc4c(c3)CN(C)CC4)n2)s1 [GSK1649598] | 57 | 0 | 0 | 22 | 28 | 0 | 29 | 23 | 14 | 15 |
| C[C@@H]1CNc2c(sc3ccc4nc(-c5ccncc5)ccc4c23)C(=O)N1 | 19 | 25 | 23 | 22 | 14 | 13 | 27 | 47 | 0 | 4 |
| CS(=O)c1ccc(-c2coc3ccc(-c4n[nH]c(=O)o4)cc23)cc1 (stereo not drawn) | 0 | 5 | 16 | 6 | 3 | 0 | 7 | 12 | 26 | 0 |
| Cn1ccc2ncnc(Oc3ccc(NC(=O)Nc4cc(C(C)(C)C)on4)c(Cl)c3)c21 | 17 | 100 | 100 | 4 | 14 | 0 | 6 | 22 | 0 | 0 |
| CN(c1cccc(CNc2nc(Nc3ccc4c(c3)CC(=O)N4)ncc2C(F)(F)F)c1)S(C)(=O)=O | 0 | 0 | 0 | 7 | 0 | 0 | 15 | 16 | 7 | 0 |
| COC(=O)c1cccc(NC(=O)NC2CCN(c3ccnc(Nc4cc(OC)c(OC)c(OC)c4)n3)C2)c1 (stereo not drawn) [GSK1379767] | 35 | 0 | 0 | 0 | 26 | 0 | 13 | 19 | 2 | 0 |
| CCn1c(-c2nonc2N)nc2cncc(CNC3CCNCC3)c21.Cl [SB-747651] | 19 | 0 | 0 | 5 | 17 | 71 | 1 | 16 | 16 | 0 |
| FC(F)(F)c1cc(Br)cc(Nc2nccc(-c3cnn4ncccc34)n2)c1 [GW810578] | 23 | 0 | 6 | 21 | 28 | 0 | 45 | 59 | 22 | 0 |
| COc1ccc(Nc2nccc(N3CCC(NC(=O)c4cccc(C#N)c4)C3)n2)cc1 (stereo not drawn) [GSK1379730] | 0 | 0 | 0 | 0 | 6 | 0 | 8 | 10 | 0 | 0 |
| Cc1ccc(CC(=O)N2CCc3cc(-c4cn(C)c5ncnc(N)c45)ccc32)cc1 [GSK2634758] | 7 | 0 | 0 | 16 | 22 | 0 | 5 | 19 | 7 | 0 |
| CC(C)S(=O)(=O)N1CCN(Cc2ccc3c(c2)nc(NC(=O)c2ccsc2)n3C[C@H](O)c2ccccc2)CC1 [GW635815] | 25 | 0 | 0 | 11 | 39 | 0 | 44 | 61 | 22 | 0 |
| Cc1ccn2nc(-c3ccc(F)cc3)c(-c3ccncc3)c2c1.Cl [GW457859] | 16 | 0 | 0 | 0 | 15 | 0 | 0 | 9 | 6 | 0 |
| COc1cccc(CNC(=O)NC2CCN(c3ccnc(Nc4cc(OC)c(OC)c(OC)c4)n3)C2)c1 (stereo not drawn) [GSK1379765] | 35 | 0 | 0 | 0 | 19 | 0 | 16 | 14 | 0 | 0 |
| c1ccc(Oc2ccc(Nc3ccnc4ccc(-c5ccccn5)cc34)cc2)cc1 [GW407034] | 1 | 0 | 0 | 7 | 16 | 0 | 0 | 9 | 8 | 0 |
| Cn1cc(-c2cccc3c(N)c(C(N)=O)nnc23)cn1 | 33 | 7 | 2 | 15 | 0 | 0 | 5 | 6 | 4 | 1 |
| CS(=O)(=O)c1cccc(CNc2nc(Nc3ccc4c(c3)[C@@H]3C[C@@H]4CNC3=O)ncc2C(F)(F)F)c1 | 1 | 0 | 0 | 0 | 0 | 0 | 41 | 15 | 0 | 0 |
